What was measured:
Settings in all cases: concentration: 1 μM, replicates: in singlicate; n = 1
[1] = test system: T1, DCAMKL2
T1 construct: gene DCLK2

[2] = test system: T2, DCAMKL3
T2 construct: gene DCLK3

[3] = test system: DDR1
[4] = test system: DDR2
[5] = test system: T3, DLK
T3 construct: gene MAP3K12

[6] = test system: T4, DMPK2
T4 construct: gene CDC42BPG

[7] = test system: DMPK
[8] = test system: T5, DRAK1
T5 construct: gene STK17A

[9] = test system: T6, DRAK2
T6 construct: gene STK17B

[10] = test system: DYRK1A
[11] = test system: DYRK1B
[12] = test system: DYRK2
[13] = test system: EGFR
[14] = test system: EIF2AK1
[15] = test system: EPHA1
[16] = test system: EPHA2
[17] = test system: EPHA3
[18] = test system: EPHA4
[19] = test system: EPHA5
[20] = test system: EPHA6
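Further: KINOMEscan kinase panel screen.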

Compound | %Inh [1] | %Inh [2] | %Inh [3] | %Inh [4] | %Inh [5] | %Inh [6] | %Inh [7] | %Inh [8] | %Inh [9] | %Inh [10] | %Inh [11] | %Inh [12] | %Inh [13] | %Inh [14] | %Inh [15] | %Inh [16] | %Inh [17] | %Inh [18] | %Inh [19] | %Inh [20]
O=C(Nc1n[nH]c2nc(-c3ccccc3O)ccc12)C1CC1 [SB-711880] | 0% | 0% | 1% | 0% | 32% | 0% | 0% | 3% | 0% | 9% | 56% | 14% | 27% | 0% | 0% | 4% | 30% | 0% | 5% | 0%
COc1cccc(CC(=O)N2CCc3cc(-c4cn(C)c5ncnc(N)c45)ccc32)c1 [GSK2608899] | 0% | 14% | 97% | 27% | 36% | 53% | 25% | 4% | 0% | 6% | 22% | 22% | 23% | 87% | 0% | 0% | 19% | 4% | 5% | 10%
Cl.Cl.NCC(NC(=O)c1cc(-c2cccnc2)c(-c2ccnc3[nH]ccc23)s1)c1ccccc1 (stereo not shown) [GSK1323434] | 9% | 0% | 11% | 55% | 34% | 51% | 79% | 19% | 0% | 48% | 17% | 33% | 72% | 0% | 4% | 10% | 40% | 0% | 0% | 2%
O=C(Nc1n[nH]c2cc(-c3cccs3)ccc12)C1CC1 [SB-731284] | 3% | 0% | 10% | 23% | 26% | 0% | 0% | 14% | 12% | 15% | 0% | 34% | 4% | 7% | 0% | 0% | 13% | 0% | 0% | 0%
COc1cc(Nc2nccc(N3CCC(NS(=O)(=O)c4ccc(NC(C)=O)cc4)CC3)n2)cc(OC)c1OC [GSK1379825] | 1% | 0% | 0% | 14% | 76% | 83% | 0% | 0% | 0% | 25% | 8% | 10% | 11% | 7% | 54% | 46% | 0% | 28% | 0% | 37%
O=C1NC(=O)C(c2ccccc2Cl)=C1Nc1cccc(Cl)c1 [SB-342409] | 10% | 14% | 9% | 0% | 0% | 75% | 1% | 1% | 0% | 61% | 0% | 23% | 0% | 27% | 8% | 7% | 0% | 25% | 0% | 17%
O=C(Nc1n[nH]c2nc(-c3ccccc3)ccc12)C1CC1 [SB-708999] | 6% | 0% | 3% | 32% | 0% | 50% | 0% | 0% | 0% | 15% | 0% | 12% | 1% | 0% | 15% | 15% | 0% | 0% | 2% | 0%
Cn1cc(-c2ccc3c(c2)CCN3C(=O)Cc2cc(F)cc(C(F)(F)F)c2)c2c(N)ncnc21 [GSK2635225] | 0% | 0% | 100% | 85% | 23% | 0% | 0% | 0% | 0% | 4% | 0% | 4% | 23% | 22% | 21% | 11% | 26% | 0% | 0% | 17%
CN(c1ccc2c(c1)nc(NCc1ccccc1)n2C)c1ccnc(Nc2ccc(CS(C)(=O)=O)cc2)n1.Cl [GW811603] | 0% | 99.4% | 99.5% | 100% | 14% | 0% | 9% | 0% | 0% | 5% | 0% | 0% | 0% | 0% | 0% | 13% | 27% | 0% | 10% | 0%
COC(=O)Nc1nc2ccc(Oc3ccc(NC(=O)Nc4cc(C(F)(F)F)ccc4F)cc3)cc2[nH]1.Cl [GW654607] | 0% | 36% | 100% | 94.2% | 13% | 9% | 0% | 0% | 1% | 13% | 42% | 13% | 29% | 26% | 90.9% | 98% | 39% | 96.8% | 66% | 97.7%
Cl.N#CCc1ccc(Nc2nccc(Nc3ccc(Oc4ccccc4)cc3)n2)cc1 [GW639905] | 0% | 1% | 32% | 5% | 35% | 0% | 0% | 22% | 0% | 19% | 0% | 8% | 33% | 5% | 1% | 9% | 0% | 0% | 0% | 0%
CN1CCN(Cc2ccc(NC(=O)Nc3ccc(N(C)c4ccnc(Nc5ccc(CS(C)(=O)=O)cc5)n4)cc3)cc2)CC1.Cl [GW827654] | 18% | 30% | 99.4% | 100% | 64% | 57% | 0% | 10% | 21% | 0% | 3% | 32% | 0% | 0% | 33% | 29% | 49% | 0% | 5% | 2%
Cc1ccc(Nc2ccnc(Nc3ccc(C)c(F)c3)n2)cc1O.Cl [GW582868] | 0% | 0% | 10% | 12% | 40% | 0% | 0% | 0% | 0% | 20% | 0% | 0% | 38% | 3% | 48% | 19% | 0% | 2% | 0% | 6%
CCOc1nccc(-c2c(-c3ccc(F)cc3)ncn2C2CCNCC2)n1 [SB-249175] | 24% | 10% | 0% | 7% | 0% | 75% | 15% | 0% | 0% | 1% | 50% | 6% | 9% | 45% | 10% | 0% | 13% | 4% | 0% | 7%
CNc1nccc(-c2ccc3c(N)n[nH]c3c2)n1 [GSK2206003] | 1% | 72% | 0% | 29% | 34% | 0% | 0% | 99.2% | 83% | 98.8% | 99.1% | 90% | 25% | 0% | 11% | 0% | 12% | 7% | 0% | 0%
COC(=O)Nc1nc2ccc(Oc3ccc(CC(=O)Nc4cc(C(F)(F)F)ccc4F)cc3)cc2[nH]1 [GW680903] | 0% | 0% | 100% | 97.4% | 30% | 0% | 0% | 54% | 0% | 13% | 8% | 0% | 30% | 3% | 12% | 54% | 100% | 21% | 0% | 34%
c1ccc(Oc2ccc(Nc3ccnc4cc(-c5ccc(CN6CCCCC6)o5)ccc34)cc2)nc1 [GW567143] | 8% | 25% | 30% | 35% | 79% | 0% | 0% | 0% | 0% | 26% | 0% | 10% | 55% | 0% | 78% | 0% | 6% | 3% | 0% | 0%

Source: paper PMC5540273 (PLoS ONE, 2017)
